From PubChem BioAssay AID1159580 (chemical genetic matrix, 2015)
“And” between values parts separate entries of the source, which are not always exact repeats. Equal values may be shown once. The campaign covered roughly 5,500 compounds. About 2,000 (36%) were called active. Roughly 18% stayed inconclusive and do not appear here. Rule as the data show it: active = normalized growth mostly below about 0.91 (no sharp cut-off); inconclusive = no clear call, values can overlap the other calls; inactive = mostly above about 0.92. The list shows a part of the results.

Assay: chemical genetic growth profiling, strain panel (AID 1159580);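 also: tested at 20 µM; growth read once vehicle control cultures reached saturation at 30 °C; 1 = growth at the plate median or of vehicle wells; lower values mean less growth of the strain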
Settings: S. cerevisiae deletion strains, growth OD

Measured: normalized growth

CC(C)CC1C(=O)N2CCC[C@H]2C2(O)O[C@](NC(=O)C3C=C4c5cccc6[nH]c(Br)c(c56)C[C@H]4N(C)C3)(C(C)C)C(=O)N12 (stereo partly specified)
inactive: locus YAL013W, strain DEP1, hits give low values 0.989 | locus YAL021C, strain ccr4, hits give low values 0.976 | locus YAL026C, strain drs2, hits give low values 0.991 | locus YAL030W, strain snc1, hits give low values 0.998 | locus YBL061C, strain skt5, hits give low values 0.987 | locus YBR009C, strain hhf1, hits give low values 0.996 | locus YBR021W, strain FUR4, hits give low values 0.996 | locus YBR023C, strain chs3, hits give low values 0.992 | locus YBR171W, strain sec66, hits give low values 0.981 | locus YBR229C, strain ROT2, hits give low values 0.993 | locus YBR231C, strain swc5, hits give low values 0.968 | locus YBR279W, strain paf1, hits give low values 0.988 | locus YCL011C, strain gbp2, hits give low values 0.976 | locus YCL016C, strain dcc1, hits give low values 0.995 | locus YCL029C, strain bik1, hits give low values 0.961 | locus YCL069W, strain vba3, hits give low values 0.997 | locus YCR088W, strain abp1, hits give low values 0.99 | locus YDL005C, strain med2, hits give low values 0.987 | locus YDL035C, strain GPR1, hits give low values 0.993 | locus YDL040C, strain nat1, hits give low values 0.984 | locus YDL074C, strain BRE1, hits give low values 0.974 | locus YDL101C, strain DUN1, hits give low values 0.988 | locus YDL134C, strain PPH21, hits give low values 0.992 | locus YDL185W, strain tfp1, hits give low values 0.947 | locus YDL192W, strain arf1, hits give low values 0.965 | locus YDR001C, strain nth1, hits give low values 0.972 | locus YDR069C, strain doa4, hits give low values 0.983 | locus YDR101C, strain arx1, hits give low values 0.984 | locus YDR137W, strain rgp1, hits give low values 0.885 | locus YDR150W, strain NUM1, hits give low values 0.976 | locus YDR159W, strain sac3, hits give low values 0.989 | locus YDR162C, strain NBP2, hits give low values 0.989 | locus YDR195W, strain ref2 0.962 | locus YDR297W, strain sur2, hits give low values 0.976 | locus YDR318W, strain mcm21, hits give low values 0.977 | locus YDR334W, strain swr1, hits give low values 0.973 | locus YDR335W, strain msn5, hits give low values 0.995 | locus YDR388W, hits give low values 0.989 | locus YDR392W, strain spt3, hits give low values 0.959 | locus YDR502C, strain sam2, hits give low values 0.972 | locus YEL003W, strain gim4, hits give low values 0.981 | locus YEL037C, strain rad23, hits give low values 0.989 | locus YEL061C, strain CIN8 (second series), hits give low values 0.995 | locus YEL061C, strain CIN8, hits give low values 0.982 | locus YER015W, strain faa2, hits give low values 0.972 | locus YER016W, strain bim1, hits give low values 0.982 | locus YER110C, hits give low values 0.964 | locus YER111C, strain swi4, hits give low values 0.993 | locus YER155C, strain BEM2 (second series), hits give low values 0.973 | locus YER155C, strain BEM2, hits give low values 0.985 | locus YER167W, strain BCK2, hits give low values 0.961 | locus YFR010W, strain ubp6, hits give low values 1.01 | locus YGL078C, strain dbp3, hits give low values 0.965 | locus YGL086W, strain mad1, hits give low values 0.97 | locus YGL167C, strain pmr1, hits give low values 0.974 | locus YGL173C, strain kem1, hits give low values 1 | locus YGL227W, strain vid30, hits give low values 0.994 | locus YGL240W, strain doc1, hits give low values 0.943 | locus YGL248W, strain PDE1, hits give low values 0.987 | locus YGL253W, strain hxk2, hits give low values 0.993 | locus YGR078C, strain PAC10, hits give low values 0.989 | locus YGR135W, strain pre9, hits give low values 0.982 | locus YGR229C, strain SMI1, hits give low values 1.01 | locus YGR252W, strain gcn5, hits give low values 1.14 | locus YHR013C, strain ard1, hits give low values 0.945 | locus YHR027C, strain rpn1, hits give low values 0.962 | locus YHR030C, strain SLT2, hits give low values 0.981 and 0.978 | locus YHR079C, strain IRE1 (second series), hits give low values 0.982 | locus YHR079C, strain IRE1, hits give low values 0.986 | locus YHR094C, strain hxt1, hits give low values 0.966 | locus YHR129C, strain ARP1, hits give low values 0.985 | locus YHR142W, strain chs7, hits give low values 1.01 | locus YHR200W, strain rpn10, hits give low values 0.976 | locus YIL066C, strain RNR3, hits give low values 0.981 | locus YIL073C, strain SPO22, hits give low values 0.925 | locus YIL125W, strain kgd1, hits give low values 0.965 | locus YIR030C, strain dcg1, hits give low values 0.987 | locus YJL092W, strain hpr5, hits give low values 0.968 | locus YJL095W, strain BCK1 (second series), hits give low values 0.999 | locus YJL095W, strain BCK1, hits give low values 0.971 and 0.976 | locus YJL115W, strain asf1, hits give low values 0.958 | locus YJL129C, strain trk1, hits give low values 0.957 | locus YJL134W, strain LCB3, hits give low values 0.983 | locus YJL154C, strain vps35, hits give low values 0.979 | locus YJL164C, strain tpk1, hits give low values 0.997 | locus YJL166W, strain qcr8, hits give low values 0.996 | locus YJL168C, strain set2, hits give low values 0.977 | locus YJL187C, strain SWE1 (second series), hits give low values 0.979 | locus YJR043C, strain POL32, hits give low values 0.995 | locus YJR066W, strain TOR1, hits give low values 0.993 | locus YJR075W, strain HOC1, hits give low values 0.992
